From the supplement of paper PMC10338343
± gives the standard deviation.

The sequences below were run on MILI (PIWIL2) piRISC loaded with piRNA #1 (26 nt) (assay: pre-steady-state target cleavage rate (min^-1); guide: piRNA #1 5'p-UGAGGUAGUAGGUUGUAUAGUAUCCA; MIWI and MILI are mouse PIWI proteins and EfPiwi is from a freshwater sponge; tags in brackets are library labels; higher = faster piRNA-guided slicing of the target). Settings: auxiliary factor: 500 nM mouse GTSF1.
How it was run: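 Active affinity-purified piRISC carrying one synthetic guide (1 nM) was mixed with a transcribed, DNA-blocked target RNA library […] in HEPES–potassium acetate buffer at 33 °C for 0–8 or 0–960 min, with or without 500 nM GTSF1 partner protein. Uncleaved targets were then sequenced and normalised to depth and to weakly complementary targets. Three trials were pooled, and k3 was capped at 0.0001 min^-1. A burst-and-steady-state fit was applied to obtain the pre-steady-state cleavage rate.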
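Also: 1 nM active piRISC with 0.1 nM target library at 33 °C single turnover.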

Sequence	pre-steady-state target cleavage rate
GGAGACCUAUCUAUACAACGUACUUCCUCA	0.0209 ± 0.0035
GGAGACCUAUGUAUACAACGAACUACCUCA	0.00287 ± 0.002
GGAGACCUAUGAUUACAACCUACAUACCUCA	0.00484 ± 0.0019
GGAGACCUAUGUAUAGAAGCUACUACCUCA	0.0984 ± 0.013
GGAGACCUAUCUAUACAACCUACUACCACA	0.136 ± 0.019
GGAGACCUAUGAAUUACAACCUACUACCUCA	0.00427 ± 0.0021
GGAGACCUAUGUAUACAACCUAACUACCUCA	0.00595 ± 0.0023
GGAGACCUUACUAUACAAGGAUGAUGGAGA [g13:g22:cont:t1A]	< 0.0001
GGAGACCUUACUAUACAACCUAGAUCCUCA	0.00967 ± 0.0031
GGAGACCUAUCGUAUACAACCUACUACCUCA	0.057 ± 0.011
GGAGACGAUUCUAUACAACCUACUACGUCA	0.0993 ± 0.0097
GGAGACCUAUGAUAUGUUCCUACACCUCA	< 0.0001
GGAGACCUAACUAUACAACCUACUACCCUCA	0.185 ± 0.034
GGAGACCUAUCUUUACAACCUACAACCUCA	0.0745 ± 0.01
GGAGACCUAUGAUAACAACCUACUAUCCUCA	0.00426 ± 0.003
GGAGAGCAUACUAUACAACCUACUAGCUCA	0.0696 ± 0.016
GGAGACCUAUCUAUACAACCUUCUACGUCA	0.00428 ± 0.003
GGAGACCUAACUAUACAUCCUACUACCACA	0.251 ± 0.046
GGAGACCUAUGAAUACAACCUCACUACCUCA	0.00378 ± 0.0031
GGAGACCAUAGUAUACAAGCUACUACCUCA	0.16 ± 0.015
GGAGACCAUACUAUGACAACCUACUACCUCA	0.165 ± 0.017
GGAGACCUAACUAUACUACCUUCUACCUCA	0.00544 ± 0.0042
GGAGACCAUACUAUUCAACCUACAACCUCA	0.185 ± 0.021
